Assay outcomes as filed in PubChem BioAssay.
NS1 inh = inhibitors of influenza NS1 protein function; Potency, µM (series often up to 46.1 µM); 0.4% of 270,000 active; AID 2326; calls by dose curve; further: actives are rising curves; nearly all actives have a fitted effect of over 50% in size
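A cell-based growth assay was used: compounds that relieve NS1-induced slow growth of budding yeast raise OD600. Assay medium was yeast nitrogen base with ammonium sulphate and -URA supplement, pH 6.0, with 2% galactose.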
Cycloheximide cs = counter-screen hit for Shiga toxin inhibitors, cycloheximide | 12% of 300,000 active | cell reporter, cycloheximide protein synthesis inhibition counterscreen | max response, % | AID 2314; in the data active means max response mostly above about 13%, no sharp cut-off; inactive means mostly below about 14%; further: read at 38.3 µM for the half of the compounds with a filed dose
SARS PLpro yeast = inhibitors of SARS-CoV papain-like protease in yeast | S. cerevisiae expressing SARS-CoV PLpro, growth rescue | AID 485353 | Potency, µM (top dose mostly 32.9 µM), most hits filed as activators | 0.19% of 330,000 active; calls by dose curve; further: nearly all actives have a fitted effect of over 55% in size
Pf growth 48h = P. falciparum growth inhibition at 48 hours (one generation). Potency, µM (highest dose often 28.7 µM), actives largely listed as inhibitors. 5.9% of 310,000 active. P. falciparum luciferase growth in erythrocytes, 48 h
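Parasite viability was followed by luminescence of a genomically integrated firefly luciferase. Cultures held 0.1% parasitemia at 2% hematocrit (final), incubated under 5% CO2 at 37 C.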
Pf growth 96h = inhibits malaria parasite growth, 96 h; P. falciparum luciferase reporter growth, 96 h; Potency, µM (series often up to 28.7 µM), hits mostly inhibitors; 6.9% of 320,000 active; AID 504834
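Parasite growth measured via integrated firefly luciferase reporter in P. falciparum. Infected erythrocytes at 2% hematocrit, 0.05% parasitemia final were treated 96 hours at 37 C under 5% CO2, and luminescence was read.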
Shiga inhibitor = Shiga toxin inhibition. Vero cells, Shiga toxin protein synthesis inhibition reporter. inhibition, % at 38.7 µM. 9.2% of 290,000 active. AID 2315; in the data active means inhibition mostly above about 28%, no sharp cut-off; inactive means mostly below about 43%
Numbers stand for hits; - = inactive; ? = inconclusive; . = no result shown; [ ] = dose if it differs, or a comment. In the library only some 21% were active in any assay of this set; here they are far more common. Unless noted, the call rests on the fitted dose curve; in most records, active means well fitted inhibition curve with a large enough effect; inconclusive means small, poorly fitted or top-dose-only effect, or another doubt; inactive means no such curve, though single readings can be large or run the other way.

SMILES	NS1 inh	Cycloheximide cs	SARS PLpro yeast	Pf growth 48h	Pf growth 96h	Shiga inhibitor
O=C(O)[C@@H]1CCN(Cc2oc(CO)cc(=O)c2O)C1	-	.	.	.	.	.
NS(=O)(=O)c1ccc(NC(=O)/C=C/c2cn(-c3ccccc3)nc2-c2cccc(Cl)c2)cc1	?	-	-	10µM	-	-
Cc1cc(C(=O)Nc2ccc3[nH]ccc3c2)no1	-	45.7	-	-	-	74.2
O=C(N/N=C/c1ccc2c(c1)OCO2)c1ccc(COc2cccc3cccnc23)cc1	-	36	-	?	?	82
COc1ccc(CNc2cccc3[nH]c(C(F)(F)F)nc23)cc1	-	-	-	1.7µM	-	-
COc1ccccc1CC(=O)Nc1ccc2[nH]ncc2c1	-	-	-	10.4µM	-	-
NCC[C@H](NC(=O)[C@@H](N)CCCN=C(N)N[N+](=O)[O-])C(N)=O	.	-	.	.	.	-
Cc1cc(=O)c2c([nH]1)c(C)cc1[nH]c(C)c(C)c12	.	.	-[6.58 µM]	?	?	.
O=C(NCC(c1ccco1)N1CCCCC1)c1cc2c(s1)CCCC2 (stereo not given)	.	.	-	8.3µM	1.7µM	.
CS(=O)(=O)CCNCc1ccc(-c2ccc3ncnc(Nc4ccc(OCc5cccc(F)c5)c(Cl)c4)c3c2)o1	.	.	.	-	-	.
CCC(C)C1/C=C\CC(NC(=O)OCC2c3ccccc3-c3ccccc32)CC(=O)N1Cc1ccccc1 (stereo not given)	.	.	-	.	.	.
CCCCNS(=O)(=O)c1ccc2nc(-c3cccnc3)cc(C(=O)NCCCOCC)c2c1	.	-	-	-	?	-
Cc1ccc2oc(C(Cl)(Cl)Cl)cc(=O)c2c1	-	-	-	3.3µM	1.9µM	-
C[C@@H]1CC=C[C@H]2[C@H]1C(=O)N(Cc1ccccc1)[C@H]2c1ccc(F)c(-c2ccc(N(C)C)cc2)c1	?	-	-	?	12µM	-
O=c1c(-c2ccco2)[n+]([O-])c2ccccc2n1OCc1ccccc1[N+](=O)[O-]	-	-	-	-	-	-
COc1ccccc1NC(=O)N1CCCC(C(=O)Nc2cccc(C)c2C)C1 (stereo not given)	-	-	-	-	8.3µM	-
O=C(Nc1ccc(SC(F)F)cc1)c1ccccc1F	.	45	-	-	-	92
CCOc1ccc(-n2c(=O)c3sccc3n(Cc3cccc([N+](=O)[O-])c3)c2=O)cc1	-	-	-	-	?	-
CC(C)CCNC(=O)c1ccc2nc[nH]c2c1	-	24	-	-	.	-
Cc1nnc(SCCn2c(N3CCN(Cc4ccccc4)CC3)nc3c2c(=O)[nH]c(=O)n3C)s1	-	-	-	?	7.4µM	-
O=C1CNC(=O)N1CC(O)Cn1c2ccccc2c2ccccc21 (stereo not given)	-	-	-	-	-	-
COc1ccc(C(=O)ON=C2CCN(c3ccc([N+](=O)[O-])cc3)CC2)cc1	-	-	-	-	?	-
O=C(Nc1nnc(S(=O)(=O)N2CCOCC2)s1)c1ccc(Cl)cc1	-	-	-	?	-	-
O=C(Nc1ccc(F)cc1F)NC1CCCc2ccccc21 (stereo not given)	-	-	-	-	-	-
O=[N+]([O-])c1ccc(Nc2ccc3ccccc3c2)nc1	-	45.0	-	-	?	89.3
SMILES	NS1 inh	Cycloheximide cs	SARS PLpro yeast	Pf growth 48h	Pf growth 96h	Shiga inhibitor
O=C(COC(=O)CCCN=C1NS(=O)(=O)c2ccccc21)NC(=O)NC1CCCC1	.	-	-	-	-	-
O=C(CNC(=O)c1cccs1)c1ccc(F)cc1	-	25	-	-	-	-
COc1cc(OC)c(C(=O)Oc2ccc3c(c2)OCO3)cc1OC	-	-	-	-	-	-
Cc1ccc(CN2CC34C=CC(O3)C(C(=O)NCc3ccco3)C4C2=O)cc1 (stereo not given)	?	-	-	-	-	-
CCOc1ccc2cc(/C=C/C(=O)c3ccco3)c(Cl)nc2c1	-	-	-	-	.	-
CCCCN(C)C(=O)c1cc2cc3cc(OC)ccc3nc2o1	.	41.6	-	?	-	62.7
CCOc1ccc(NC(=O)c2ccc(OC)cc2)cc1	-	43	-	-	?	61
COc1ccc(-c2cc(-c3ccc(OC)cc3)nc(-c3ccc4c(c3)NC(=O)CO4)c2)cc1	-	-	-	?	.	-
COc1cccc(-c2nc(-c3ccncc3)no2)c1	-	35.2	-	-	-	121.2
CC(C)C(=O)NC(Nc1ccccc1F)C(Cl)(Cl)Cl (stereo not given)	-	-	-	-	-	-
CC1(C)C(=O)NCCN1C(=O)CC1C(=O)NCCN1Cc1cccc(C(F)(F)F)c1 (stereo not given)	-	-	-	-	-	-
